# From the supplement of paper PMC10849652
# Of roughly 7,900 targets only a part is listed; those with a hit were picked by preference. About 0.6% of all pairs of compound and target were hits. Unmarked numbers belong to inactive results.
# What was measured:
# Assay in all cases: log2 fold change, soluble protein after heating vs DMSO (PISA); higher = thermal stabilisation; K562 cells, 10 uM, 30 min; active = over 0.2 and 3.5 SD of the protein, either way, in both replicates (recomputed)
# [1] = compound: C#Cc1cccc(Nc2ncnc3cc(OCCOC)c(OCCOC)cc23)c1 [erlotinib]
# In short: (§1)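 Values are thermal stability changes relative to control samples and are taken from duplicates. They are stated as log2 fold changes. Before quantification by TMTpro 16plex LC-MS/MS with equalised channel sums, K562 cells at 2×10^6 cells/mL were treated with 10 μM compound for 30 min, heated in aliquots for 3 min across 48°C-58°C, pooled, extracted in PBS with 0.5% NP-40 at 4°C, and centrifuged at 21,000xg for 90 min to give the soluble supernatant.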
# [2] = compound: C/C(=N\NC(=O)C1=CC(=CC=C1)S(=O)(=O)N2CCOCC2)/C3=C(C=CC(=C3)Cl)O
# In short: as §1
# [3] = compound: C1=CC(=C(C=C1Cl)C2=NC3=NC=CN=C3C(=N2)NC4=CC=NC=C4)F
# In short: as §1
# [4] = compound: C1=CC(=CC=C1C2=NC3=C(N2)C=C(C=C3)C(=O)N)OC4=CC=C(C=C4)Cl
# In short: as §1
# [5] = compound: C1=CC2=C(C=CC(=C2)/C=C\3/C(=O)NC(=NCC4=CC=CS4)S3)N=C1
# In short: as §1
# [6] = compound: C1=CC2=NC=CN=C2C=C1/C=C/3\C(=O)NC(=O)S3
# In short: as §1
# [7] = compound: C1=CC=C(C=C1)C2=NC(=C(N2)C3=CC=NC=C3)C4=CC(=C(C=C4)Cl)O
# In short: as §1
# [8] = compound: C1=CC=C2C(=C1)C3=NNC4=CC=CC(=C43)C2=O
# In short: as §1
# [9] = compound: C1CCN(C1)C(=O)NC2=CC=CC(=C2)NC3=NC=C(C(=N3)NCCC4=CN=CN4)Br
# In short: as §1
# [10] = compound: C1CN(CCC1(CC2=CC=C(C=C2)Cl)N)C3=NC=NC4=C3C=CN4
# In short: as §1
# Chain of UniProt Q9H4I3 (Q9H4I3 whole entry, looked up): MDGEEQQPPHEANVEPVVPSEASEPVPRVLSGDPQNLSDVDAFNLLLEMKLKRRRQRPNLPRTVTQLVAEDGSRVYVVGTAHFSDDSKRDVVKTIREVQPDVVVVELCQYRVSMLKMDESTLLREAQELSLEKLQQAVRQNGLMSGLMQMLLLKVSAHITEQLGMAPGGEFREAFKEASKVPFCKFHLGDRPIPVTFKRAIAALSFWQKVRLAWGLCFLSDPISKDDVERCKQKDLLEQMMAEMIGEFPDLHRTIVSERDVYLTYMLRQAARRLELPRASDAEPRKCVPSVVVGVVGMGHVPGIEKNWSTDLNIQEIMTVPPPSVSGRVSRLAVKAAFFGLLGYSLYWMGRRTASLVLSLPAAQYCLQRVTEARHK
# Chain of UniProt Q8NEZ2 (Q8NEZ2 whole entry, looked up): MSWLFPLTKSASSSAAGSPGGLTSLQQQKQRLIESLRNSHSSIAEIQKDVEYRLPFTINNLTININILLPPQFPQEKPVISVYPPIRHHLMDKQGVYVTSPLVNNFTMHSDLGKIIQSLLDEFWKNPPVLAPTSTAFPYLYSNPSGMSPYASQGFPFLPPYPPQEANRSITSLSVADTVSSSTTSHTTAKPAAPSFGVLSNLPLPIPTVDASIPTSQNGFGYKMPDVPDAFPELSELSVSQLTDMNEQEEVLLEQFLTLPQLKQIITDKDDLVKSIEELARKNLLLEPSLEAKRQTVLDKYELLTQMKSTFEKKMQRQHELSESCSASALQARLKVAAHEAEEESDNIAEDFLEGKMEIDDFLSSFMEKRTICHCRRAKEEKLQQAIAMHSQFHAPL
# Chain of UniProt Q96QU8 (Q96QU8 whole entry, looked up): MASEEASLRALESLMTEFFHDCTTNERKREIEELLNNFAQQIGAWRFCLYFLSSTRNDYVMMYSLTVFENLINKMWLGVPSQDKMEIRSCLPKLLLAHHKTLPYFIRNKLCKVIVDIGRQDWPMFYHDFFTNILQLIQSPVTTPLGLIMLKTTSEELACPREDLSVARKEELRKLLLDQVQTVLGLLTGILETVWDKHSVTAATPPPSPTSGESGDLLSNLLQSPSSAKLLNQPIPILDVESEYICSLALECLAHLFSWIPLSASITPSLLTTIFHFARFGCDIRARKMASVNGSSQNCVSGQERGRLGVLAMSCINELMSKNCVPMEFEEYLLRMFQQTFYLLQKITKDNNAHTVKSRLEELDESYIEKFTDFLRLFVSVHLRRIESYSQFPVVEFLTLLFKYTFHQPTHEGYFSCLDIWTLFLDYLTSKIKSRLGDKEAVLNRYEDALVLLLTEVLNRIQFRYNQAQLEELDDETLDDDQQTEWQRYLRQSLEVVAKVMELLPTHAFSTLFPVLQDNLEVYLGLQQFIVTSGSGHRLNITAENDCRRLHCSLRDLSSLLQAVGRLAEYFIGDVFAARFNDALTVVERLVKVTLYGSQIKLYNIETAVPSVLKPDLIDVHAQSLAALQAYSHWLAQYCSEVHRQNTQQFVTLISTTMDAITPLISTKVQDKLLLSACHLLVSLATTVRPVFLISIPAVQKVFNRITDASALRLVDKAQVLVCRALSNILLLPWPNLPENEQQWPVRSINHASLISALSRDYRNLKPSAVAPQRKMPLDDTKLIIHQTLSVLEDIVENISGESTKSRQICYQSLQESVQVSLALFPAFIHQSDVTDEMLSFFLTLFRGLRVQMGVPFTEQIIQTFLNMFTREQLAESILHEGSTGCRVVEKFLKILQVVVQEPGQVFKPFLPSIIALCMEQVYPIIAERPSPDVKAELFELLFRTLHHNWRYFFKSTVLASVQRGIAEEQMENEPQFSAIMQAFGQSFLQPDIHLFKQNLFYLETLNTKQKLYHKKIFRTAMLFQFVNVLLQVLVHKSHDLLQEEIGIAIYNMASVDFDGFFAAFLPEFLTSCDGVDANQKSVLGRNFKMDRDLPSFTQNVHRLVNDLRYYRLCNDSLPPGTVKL
# Chain of UniProt Q502W6 (Q502W6 whole entry, looked up): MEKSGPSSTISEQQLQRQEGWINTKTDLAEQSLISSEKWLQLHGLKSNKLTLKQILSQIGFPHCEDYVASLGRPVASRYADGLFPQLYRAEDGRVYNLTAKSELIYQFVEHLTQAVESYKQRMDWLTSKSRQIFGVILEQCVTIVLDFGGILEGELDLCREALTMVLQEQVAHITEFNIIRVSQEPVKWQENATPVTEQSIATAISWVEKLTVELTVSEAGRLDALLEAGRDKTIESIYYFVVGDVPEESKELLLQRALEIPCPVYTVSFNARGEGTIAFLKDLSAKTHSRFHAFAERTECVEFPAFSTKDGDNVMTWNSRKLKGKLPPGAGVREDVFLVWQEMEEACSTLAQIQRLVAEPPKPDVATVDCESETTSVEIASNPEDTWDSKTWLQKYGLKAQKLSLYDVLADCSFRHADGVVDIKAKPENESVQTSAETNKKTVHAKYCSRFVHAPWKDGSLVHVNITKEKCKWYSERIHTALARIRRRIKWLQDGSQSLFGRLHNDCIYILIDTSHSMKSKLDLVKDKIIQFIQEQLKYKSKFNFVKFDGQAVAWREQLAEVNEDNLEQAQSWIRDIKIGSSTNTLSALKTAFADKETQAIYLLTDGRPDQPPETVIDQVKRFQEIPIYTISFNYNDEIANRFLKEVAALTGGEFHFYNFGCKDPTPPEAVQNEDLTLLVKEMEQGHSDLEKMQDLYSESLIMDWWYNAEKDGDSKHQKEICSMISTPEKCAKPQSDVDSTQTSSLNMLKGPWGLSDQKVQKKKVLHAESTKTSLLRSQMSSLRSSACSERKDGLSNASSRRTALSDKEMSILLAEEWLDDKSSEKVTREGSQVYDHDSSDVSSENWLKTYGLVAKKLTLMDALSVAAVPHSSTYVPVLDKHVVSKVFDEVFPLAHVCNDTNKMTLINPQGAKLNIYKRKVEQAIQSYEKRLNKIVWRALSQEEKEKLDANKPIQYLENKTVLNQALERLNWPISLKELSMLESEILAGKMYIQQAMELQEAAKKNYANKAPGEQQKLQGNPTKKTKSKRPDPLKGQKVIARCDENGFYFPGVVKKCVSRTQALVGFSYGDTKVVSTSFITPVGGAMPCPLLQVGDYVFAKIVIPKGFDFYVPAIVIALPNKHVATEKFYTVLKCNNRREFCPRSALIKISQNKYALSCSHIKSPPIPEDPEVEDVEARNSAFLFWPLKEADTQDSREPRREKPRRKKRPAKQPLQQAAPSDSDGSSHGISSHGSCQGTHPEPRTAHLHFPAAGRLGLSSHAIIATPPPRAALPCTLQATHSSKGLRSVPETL
# Chain of UniProt Q9NQH7 (Q9NQH7 whole entry, looked up): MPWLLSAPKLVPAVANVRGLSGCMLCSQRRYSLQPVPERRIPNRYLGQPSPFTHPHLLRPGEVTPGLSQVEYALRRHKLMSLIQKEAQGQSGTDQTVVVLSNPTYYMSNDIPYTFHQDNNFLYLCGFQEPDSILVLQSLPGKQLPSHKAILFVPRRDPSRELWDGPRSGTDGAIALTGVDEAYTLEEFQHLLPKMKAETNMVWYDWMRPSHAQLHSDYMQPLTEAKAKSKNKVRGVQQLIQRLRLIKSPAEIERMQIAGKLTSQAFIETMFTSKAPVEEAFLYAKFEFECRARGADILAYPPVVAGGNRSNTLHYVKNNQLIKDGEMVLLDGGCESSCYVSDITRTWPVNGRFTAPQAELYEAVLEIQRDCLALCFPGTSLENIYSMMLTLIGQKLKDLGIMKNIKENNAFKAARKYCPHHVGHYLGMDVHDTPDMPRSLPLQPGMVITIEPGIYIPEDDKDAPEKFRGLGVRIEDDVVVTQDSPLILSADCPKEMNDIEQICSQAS
# Chain of UniProt Q9NQW7 (Q9NQW7 whole entry, looked up): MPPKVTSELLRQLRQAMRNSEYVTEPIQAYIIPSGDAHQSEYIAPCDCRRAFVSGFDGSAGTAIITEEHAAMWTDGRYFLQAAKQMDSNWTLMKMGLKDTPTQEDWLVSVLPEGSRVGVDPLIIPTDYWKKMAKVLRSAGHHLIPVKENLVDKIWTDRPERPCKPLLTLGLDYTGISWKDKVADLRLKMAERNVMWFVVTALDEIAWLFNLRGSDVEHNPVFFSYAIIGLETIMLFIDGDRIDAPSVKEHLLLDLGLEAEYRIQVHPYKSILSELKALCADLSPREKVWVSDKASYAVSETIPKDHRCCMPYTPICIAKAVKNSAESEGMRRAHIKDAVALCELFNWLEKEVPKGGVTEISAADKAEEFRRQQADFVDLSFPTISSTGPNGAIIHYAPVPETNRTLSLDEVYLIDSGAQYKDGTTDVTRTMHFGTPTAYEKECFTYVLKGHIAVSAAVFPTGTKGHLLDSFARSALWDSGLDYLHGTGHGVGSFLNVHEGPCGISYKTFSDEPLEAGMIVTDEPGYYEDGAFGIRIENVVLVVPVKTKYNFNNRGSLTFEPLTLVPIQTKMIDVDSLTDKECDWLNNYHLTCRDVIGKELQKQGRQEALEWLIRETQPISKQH
# Chain of UniProt Q6VEQ5 (Q6VEQ5 whole entry, looked up): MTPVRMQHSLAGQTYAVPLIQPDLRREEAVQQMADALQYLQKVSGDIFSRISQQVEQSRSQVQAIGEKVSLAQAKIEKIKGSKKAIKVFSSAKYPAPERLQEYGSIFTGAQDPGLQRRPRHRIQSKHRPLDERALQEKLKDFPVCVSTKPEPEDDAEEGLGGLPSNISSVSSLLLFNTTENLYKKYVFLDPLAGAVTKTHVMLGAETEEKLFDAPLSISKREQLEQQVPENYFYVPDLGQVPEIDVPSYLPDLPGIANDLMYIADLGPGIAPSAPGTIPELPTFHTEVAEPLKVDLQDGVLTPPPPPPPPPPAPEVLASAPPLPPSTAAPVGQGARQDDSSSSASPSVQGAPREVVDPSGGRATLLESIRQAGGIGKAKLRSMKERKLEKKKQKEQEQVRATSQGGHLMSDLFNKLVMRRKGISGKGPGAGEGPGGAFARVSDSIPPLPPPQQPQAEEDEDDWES
# Chain of UniProt O00258 (O00258 whole entry, looked up): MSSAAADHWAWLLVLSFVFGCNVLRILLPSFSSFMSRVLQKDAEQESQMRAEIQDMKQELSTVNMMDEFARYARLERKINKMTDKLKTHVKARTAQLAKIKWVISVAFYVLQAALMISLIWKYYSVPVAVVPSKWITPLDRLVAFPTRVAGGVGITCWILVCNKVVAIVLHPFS
Target,log2 fold change [1],log2 fold change [2],log2 fold change [3],log2 fold change [4],log2 fold change [5],log2 fold change [6],log2 fold change [7],log2 fold change [8],log2 fold change [9],log2 fold change [10]
TMEM189-UBE2V1 (UniProt I3L0A0),-0.014,0.025,0.015,0.019,0.055,-0.047,0.028,-0.009,0.02,0.058
VDAC1 (UniProt C9JI87),0.277,-0.05,0.095,-0.01,0.13,0.124,0.091,-0.04,,
TOE1 (UniProt Q96GM8),-0.029,-0.151,-0.267,-0.056,0.002,0.005,-0.05,-0.035,-0.021,-0.107
WASH2P (UniProt Q6VEQ5),0.005,-0.02,-0.084,0.003,0.041,0.038,0.014,0.011,0.117,0.013
UBA1 (UniProt P22314),0.1,0.166,0.074,-0.024,0.114,-0.004,0.065,0.023,-0.034,-0.175
TSFM (UniProt P43897),0.037,-0.004,0.302,-0.206,0.189,0.044,0.11,-0.069,-0.016,0.095
VPS16 (UniProt Q9H269),0.104,0.128,-0.004,-0.034,0.093,0.087,-0.031,-0.018,-0.007,-0.128
TRABD (UniProt Q9H4I3),-0.057,-0.023,-0.029,0.016,0.032,-0.049,0.121,0.074,-0.077,0.071
UTP4 (UniProt Q969X6),-0.05,-0.07,-0.009,0.005,-0.082,0.026,-0.022,0.012,0,0.06
USP15 (UniProt Q9Y4E8),0.026,0.078,0.08,-0.015,0.027,0.031,0,0.012,-0.011,-0.031
UBAP2L isoform 5 (UniProt Q14157),0.057,-0.005,0.005,0,0.013,0.015,-0.029,-0.03,-0.007,0.026
UHRF1BP1L (UniProt A0JNW5),-0.024,0.017,0.016,0.027,0.042,0.01,-0.009,0.025,-0.007,0.061
XPO6 (UniProt Q96QU8),0.07,0.056,-0.465 (active),-0.055,0.093,-0.15,-0.01,-0.008,0.087,0.02
TMEM63B (UniProt Q5T3F8),-0.037,0.063,-0.024,-0.009,-0.066,0.012,-0.076,-0.033,0.011,0.065
XPNPEP1 isoform 3 (UniProt Q9NQW7),-0.005,-0.069,0.067,0.022,0.076,-0.003,0.048,0.04,0,0.033
UBE4A isoform 2 (UniProt Q14139),0.012,0.148,0.083,-0.11,0.012,0.083,-0.039,-0.301,-0.018,-0.132
VPS52 (UniProt Q8N1B4),0.019,0.048,-0.029,0.067,0.032,0.031,0.004,0.079,-0.033,-0.051
WRB (UniProt O00258),-0.02,0.012,0.032,0.019,-0.003,0.069,0.019,-0.042,0.027,-0.011
USP24 (UniProt Q9UPU5),0.126,-0.147,0.101,-0.113,0.092,0.148,0.141,0.094,0.181,0.297
TMEM120A (UniProt Q9BXJ8),-0.036,0.109,0.174,0.053,0,0.236,-0.02,-0.036,-0.071,0.1
UBAP1 isoform 4 (UniProt Q9NZ09),0.001,0.127,0.013,0.049,0.025,0.027,-0.02,0.024,0.058,-0.093
WDR11 (UniProt Q9BZH6),0.103,-0.081,0.145,-0.004,0.115,0.067,-0.168,0.005,0.091,0.023
VPS37A (UniProt Q8NEZ2),0.127,0.113,-0.042,-0.097,-0.054,0.059,0.098,0.044,0.036,0.008
WDR46 (UniProt O15213),-0.209,-0.231,-0.816 (active),0.008,-0.154,0.065,-0.055,0.052,0.057,-0.087
TMEM268 isoform 3 (UniProt Q5VZI3),-0.161,0.061,-0.166,0.054,0.024,-0.138,0.118,-0.21,0.13,0.045
XPNPEP3 (UniProt Q9NQH7),0.019,-0.275 (active),0.017,0.06,0.067,0.026,-0.005,0,0.005,0.083
VWA3B isoform 6 (UniProt Q502W6),0.107,-0.036,0.213,-0.057,0.048,0.111,-0.214,-0.049,0.03,-0.03
TRIP10 (UniProt Q15642),0.052,0.015,0.203,0.022,0.013,-0.025,0.044,0.011,0.013,-0.026
USP34 (UniProt Q70CQ2),0.065,0.074,0.026,-0.02,0.145,-0.013,0.027,-0.043,0.015,-0.086
VPS41 (UniProt P49754),-0.022,0.076,-0.049,-0.018,0.086,0.056,0.004,0.031,0.043,-0.058
